ERb SRC1 inh = blocks coactivator binding to human estrogen receptor beta; TR-FRET ER-beta LBD / SRC1-Cy5 peptide binding; receptor agonist-loaded with 1 µM estradiol; AID 633; actives 1.3% (n = 86,000); Q92731; inhibition, % at 25.6 µM;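 active = compounds whose percent inhibition of the receptor-coactivator binding signal exceeds about 50% in the single-dose screen, limit read from the data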
FAK blocker = FAK (human) kinase inhibition; Q05397; biochemical FAK kinase activity assay; inhibition, %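 (tested at 7 µM)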; actives 0.84% (n = 97,000); AID 727; in the data active = inhibition above about 19%
Smad3 inh = inhibitors of human Smad3 transcription factor binding. P84022. TR-FRET Smad3/Dy647-FoxH1 peptide binding, europium anti-His. inhibition, % at 25 µM. actives 0.29% (n = 88,000);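 active = compounds that reduce the energy-transfer binding signal between the protein and its labelled peptide by more than half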
Target sequence (P84022 whole entry, looked up): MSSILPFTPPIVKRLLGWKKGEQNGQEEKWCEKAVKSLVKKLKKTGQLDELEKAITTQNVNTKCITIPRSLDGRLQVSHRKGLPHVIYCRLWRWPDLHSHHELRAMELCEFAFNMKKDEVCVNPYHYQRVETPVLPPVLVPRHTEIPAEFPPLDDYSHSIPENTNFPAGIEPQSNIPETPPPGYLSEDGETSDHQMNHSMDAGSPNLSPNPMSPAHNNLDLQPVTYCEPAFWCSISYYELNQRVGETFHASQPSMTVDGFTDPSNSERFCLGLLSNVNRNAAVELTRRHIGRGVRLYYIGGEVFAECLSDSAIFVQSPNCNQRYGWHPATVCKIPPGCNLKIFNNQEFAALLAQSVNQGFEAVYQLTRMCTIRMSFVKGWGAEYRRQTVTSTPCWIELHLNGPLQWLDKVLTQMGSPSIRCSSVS
ERa coact pot = enhances coactivator binding to human estrogen receptor alpha. actives 1.3% (n = 86,000). TR-FRET ERalpha-LBD/SRC-Cy5 coactivator binding, 2 h; 100 = basal binding, no effect. coactivator binding (% of control), % at 25.6 µM; in the data active = activity above about 200%;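 also: binding measured in presence of low estradiol as agonist stimulus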
Candida biofilm = kills Candida albicans biofilms; C. albicans biofilm + clotrimazole, Alamar Blue; inhibition, % at 6 µM; actives 0.14% (n = 85,000); AID 834;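 active = inhibition above 20%; inactive = inhibition below 20%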;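 also: preformed 24 hr biofilms exposed to compound for 48 hr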
ERa coact inh = ER-alpha (human) coactivator binding inhibition; actives 1.7% (n = 86,000); AID 629; inhibition, % at 25.6 µM; P03372; TR-FRET ER-alpha LBD / SRC-1 peptide, estradiol-bound; in the data active = inhibition above about 50%
Each line names hits and unclear results; the compound was inactive in the other large screens; [ ] = another dose, or the depositor's remark. Compounds with a hit are over-represented: about 3.3% of the library has one in this group of screens.

COc1ccc(C2c3c(oc4ccccc4c3=O)C(=O)N2c2ccccn2)cc1 (centres undefined)	ERa coact pot 218.5
Cc1nnc(N2C(=O)c3oc4ccccc4c(=O)c3C2c2ccco2)s1 (centres undefined)	ERb SRC1 inh 62.4[fluorescence artefact?] (no result: FAK blocker)
COc1ccc2cc(CN(CC3COCCO3)S(=O)(=O)c3c(C)cc(C)cc3C)c(=O)[nH]c2c1 (centres undefined)	none (no result: ERb SRC1 inh, Smad3 inh, ERa coact pot, Candida biofilm, ERa coact inh)
Cn1c(C(=O)NCCN2CCN(Cc3ccccc3)CC2)cc2c(=O)n(C)c3ccccc3c21	none (no result: FAK blocker)
CCOC(=O)C(C(=O)OCC)c1cc(Br)c2noc3c2c1C(=O)c1ccccc1-3	none (no result: ERb SRC1 inh, Smad3 inh, ERa coact pot, Candida biofilm, ERa coact inh)
O=C(Nc1nccs1)c1nc(-c2ccccc2)n(-c2ccccc2)n1	ERa coact pot 342.9
O=C(Nc1nnc(-c2ccc3c(c2)CCCC3)o1)c1ccccc1	none
CCCCOCC1CN(c2ccccc2)C(=O)CS1 (centres undefined)	none
Clc1cccc(-c2ccc(/C=N/n3cnnc3)o2)c1Cl	ERa coact inh 50.7[fluorescence artefact?]
Cc1nn2c(c1-c1ccc(Cl)cc1)N=C(c1ccco1)CC2c1ccccc1 (centres undefined)	none
COc1ccc(CCn2c(SCC(=O)Nc3cc(C)on3)nc3ccsc3c2=O)cc1OC	ERa coact pot 314
CC(C)=CCC/C(C)=C/CC(C)(C)CNCCN1CCNCC1	none
O=C(O)c1ccccc1C1=Nc2ccc(O)cc2Oc2cc(O)ccc21	ERb SRC1 inh 62[fluorescence artefact?]
O=C(NC1CCS(=O)(=O)C1)c1c(NC(=O)C2COc3ccccc3O2)sc2c1CCCC2 (centres undefined)	ERa coact inh 59.3
CCN1CCN(C(=O)c2oc(=O)c3ccccc3c2-c2ccc(C)cc2)CC1	none (no result: FAK blocker)
Cc1cc(C)n(C(=O)CCCCCCCCC(=O)n2nc(C)cc2C)n1	none
Cc1cc(C(=O)CSc2nnc(-c3cccnc3)n2-c2ccccc2F)c(C)n1C	ERa coact inh 69.9
Oc1c(Br)cc(Br)cc1CN(Cc1cc(Br)cc(Br)c1O)C1CCCCC1	none (no result: ERb SRC1 inh, FAK blocker, ERa coact pot, Candida biofilm, ERa coact inh)
CCc1cccc(CC)c1NC(=O)CN1CC(C)SC1=NC1CCCCC1 (centres undefined)	none
O=C1c2ccccc2-c2onc3ccc(Oc4ccccc4)c1c23	FAK blocker 36.4, ERa coact inh 76.3[fluorescence artefact?]
Cc1ccc(C(=O)CSC2=C(C#N)C(c3ccco3)C3=C(CC(C)(C)CC3=O)N2)cc1 (centres undefined)	ERa coact pot 200.4
Cc1ccc(-c2c(C(=O)N3CCOCC3)oc(=O)c3ccccc23)cc1	Candida biofilm 27.0
O=C(COC(=O)C1CCCN1C(=O)c1cccs1)Nc1ccc2c(c1)OCO2 (centres undefined)	ERa coact inh 51.6[fluorescence artefact?]
CN(C)c1ccc(C(=C2C=CC(=[N+](C)C)C=C2)c2c(O)c(S(=O)(=O)O)cc3cc(S(=O)(=O)O)ccc23)cc1	none (no result: ERb SRC1 inh, FAK blocker, ERa coact pot, Candida biofilm, ERa coact inh)
CC(=O)C1=C(C)NC(SCC(=O)c2ccc(C)cc2)=C(C#N)C1c1ccco1 (centres undefined)	none
COc1ccc(N2CCN(C(=O)Cn3nnc(-c4cccs4)n3)CC2)cc1	none
CN(C)Cc1cc(C(F)(F)F)ccc1C(O)(c1ccccc1)c1ccccc1	none (no result: ERb SRC1 inh, FAK blocker, ERa coact pot, Candida biofilm, ERa coact inh)
CCCCN(C)CCNC(=O)c1c[nH]c2ccc(S(=O)(=O)N(CC)CC)cc2c1=O	none
CC1=CC(=O)CC(C)(C)[C@]1(O)/C=C/C(C)=C/C(=O)O	none (no result: ERb SRC1 inh, FAK blocker, ERa coact pot, Candida biofilm, ERa coact inh)
CCC(=O)Nc1ccc(C(=O)Cn2nc(C(=O)O)c3ccccc3c2=O)cc1	ERb SRC1 inh 61, ERa coact inh 77[fluorescence artefact?] (no result: FAK blocker)
COC(=O)c1sc(NC(=O)CSc2nc3cccnc3n2C2CCCCC2)nc1C	ERb SRC1 inh 61.3[fluorescence artefact?], ERa coact inh 72.2[fluorescence artefact?]
Cc1csc(NC(=O)c2nc(-c3ccccc3)n(-c3ccccc3)n2)n1	none (no result: FAK blocker)
COc1ccc(NC(=O)COC(=O)[C@@H]2CCCN2C(=O)c2cccs2)cc1	none (no result: ERb SRC1 inh, Smad3 inh, ERa coact pot, Candida biofilm, ERa coact inh)
Nc1nc2c(ncn2[C@@H]2C=C[C@@H](CO)C2)c(=O)[nH]1	none (no result: ERb SRC1 inh, FAK blocker, ERa coact pot, Candida biofilm, ERa coact inh)
Cc1nn(CC(=O)Nc2ccccc2)c(=O)c2ccccc12	none
CCOC(=O)c1cn2c3c(c(F)c(F)c(F)c3c1=O)SC(N1CCCC1)=N2	ERa coact pot 268.4[fluorescence artefact?] (no result: FAK blocker)
CC(C)c1nnc(N2C(=O)c3oc4ccccc4c(=O)c3C2c2ccco2)s1 (centres undefined)	none (no result: ERb SRC1 inh, Smad3 inh, ERa coact pot, Candida biofilm, ERa coact inh)
CCC(=O)N=c1sc2c(C)cc(C)cc2n1CC(=O)OC	none
O=C(NCc1ccc2c(c1)OCO2)c1ccc(Cl)c(S(=O)(=O)N2CCOCC2)c1	none
COc1ccc(NC2C=CS(=O)(=O)C2)c(OC)c1 (centres undefined)	Candida biofilm 23.7
COC(=O)Cn1c(=NC(=O)C2CC2)sc2c(C)cc(C)cc21	ERa coact inh 55[fluorescence artefact?]
CC(C)=CCC/C(C)=C/CCC(C)NCCN1CCNCC1 (centres undefined)	ERa coact pot 200.7[fluorescence artefact?]
Cc1ccc(NCN2C(=O)C3C4C=CC(C4)C3C2=O)cc1 (centres undefined)	none
